{
  "source": "the supplement of paper PMC11624193",
  "about": "“Coupling cellular drug-target engagement to downstream pharmacology with CeTEAM” (Nature Communications, 2024)",
  "molecular_target": "PARP1 L713F-nLuc biosensor (HCT116) (UniProt P09874)",
  "sequence (P09874 whole entry L713F, looked up)": "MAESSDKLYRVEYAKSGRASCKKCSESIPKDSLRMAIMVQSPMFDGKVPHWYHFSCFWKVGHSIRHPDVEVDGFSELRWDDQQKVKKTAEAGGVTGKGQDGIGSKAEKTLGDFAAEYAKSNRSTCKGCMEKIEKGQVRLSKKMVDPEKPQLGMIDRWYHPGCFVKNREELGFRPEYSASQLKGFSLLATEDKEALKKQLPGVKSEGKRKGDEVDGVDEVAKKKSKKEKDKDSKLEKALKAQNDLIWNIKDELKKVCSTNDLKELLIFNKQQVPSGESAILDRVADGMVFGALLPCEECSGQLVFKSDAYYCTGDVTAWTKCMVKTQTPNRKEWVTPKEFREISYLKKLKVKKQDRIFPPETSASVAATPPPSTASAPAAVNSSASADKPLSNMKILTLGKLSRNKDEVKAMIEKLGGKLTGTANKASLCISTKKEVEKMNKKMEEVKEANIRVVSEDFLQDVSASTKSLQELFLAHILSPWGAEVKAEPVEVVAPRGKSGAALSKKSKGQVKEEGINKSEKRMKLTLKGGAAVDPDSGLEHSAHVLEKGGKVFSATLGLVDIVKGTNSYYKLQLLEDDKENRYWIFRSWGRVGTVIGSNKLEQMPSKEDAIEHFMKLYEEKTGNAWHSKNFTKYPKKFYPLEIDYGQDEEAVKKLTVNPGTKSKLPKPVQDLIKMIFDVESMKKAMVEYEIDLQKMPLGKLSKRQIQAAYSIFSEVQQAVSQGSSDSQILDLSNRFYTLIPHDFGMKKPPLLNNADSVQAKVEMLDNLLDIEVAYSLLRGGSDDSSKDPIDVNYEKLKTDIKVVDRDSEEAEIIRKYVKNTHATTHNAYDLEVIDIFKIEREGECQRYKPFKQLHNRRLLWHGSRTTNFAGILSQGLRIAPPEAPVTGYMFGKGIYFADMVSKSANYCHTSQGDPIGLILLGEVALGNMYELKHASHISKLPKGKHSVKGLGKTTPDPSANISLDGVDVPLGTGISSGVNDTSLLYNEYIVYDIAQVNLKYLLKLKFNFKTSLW",
  "assay": "PARP1 L713F-nLuc/akaLuc ratio relative to DMSO control (biosensor stabilization) (fold change); higher = more PARP1 biosensor stabilization (target engagement / stabilizer), active = hit call of the paper",
  "conditions": "stock concentration (mM; final µM = stock mM x 1): 2; 24 h",
  "note": "A number with no mark means an inactive call.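 Rule for the calls: active = log2 fold change beyond 2 SD from the library mean after excluding viability outliers; inactive = within 2 SD.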",
  "data": [
    {"smiles": "CC(=O)c1c(O)c(C)c(O)c(Cc2c(O)c3c(c(C(=O)/C=C/c4ccccc4)c2O)OC(C)(C)C=C3)c1O", "note": "[Rottlerin]", "values": [
      {"measurement": "PARP1 L713F-nLuc/akaLuc ratio", "result": 0.628}
    ]}
  ]
}
